Several values for one entry are separate records, joined by “and”; a condition that tells them apart may be missing. Identical values can stand only once. Activity calls are given as the source filed them. Unless noted, calls follow the shape of the dose curve; as a rule, active = well fitted curve in the direction sought with a large enough effect in the repeat runs; inconclusive = weak or mixed curves; inactive = no such curve, though single readings can be large; an effect the other way counts as inactive or inconclusive.

A short description of test [1]: qHTS assay to identify small molecule antagonists of the androgen receptor (AR) signaling pathway using the MDA cell line - cell viability counter screen (AID 743041; also: nearly all actives have a fitted effect of over 45% in size; also: potency is read from the fitted curve at half-maximal effect). The gist of the method:
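MDA-kb2 AR-luc human breast carcinoma cells (MMTV-luciferase, AR/GR responsive) were treated with compounds plus R1881 agonist for 16 h at 37 °C. Viability was read as CellTiter-Fluor fluorescence in the same wells as the reporter assay.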

Test [2] has as its system thyroid hormone receptor (rat, GH3 cells). The test is described as follows: qHTS assay to identify small molecule agonists of the thyroid receptor (TR) signaling pathway (AID 743066; calls by dose curve). (In general: In qHTS, concentration-response curves come from the screen itself.)
A short description of test [3]: qHTS assay to identify small molecule antagonists of the estrogen receptor alpha (ER-alpha) signaling pathway - cell viability counter screen (AID 743074; calls by dose curve; also: nearly all actives have a fitted effect of over 45% in size; also: potency is read from the fitted curve at half-maximal effect).
Test [4] concerns the target Estrogen receptor (Homo sapiens) (UniProt P03372). The test is described as follows: qHTS assay to identify small molecule agonists of the estrogen receptor alpha (ER-alpha) signaling pathway (AID 743075; calls by dose curve).
The target is the same in test [5]. Put plainly: qHTS assay to identify small molecule agonists of the estrogen receptor alpha (ER-alpha) signaling pathway using the BG1 cell line (AID 743079). Also: nearly all actives have a fitted effect of over 20% in size.
Test [6] can be described thus: qHTS assay to identify small molecule antagonists of the estrogen receptor alpha (ER-alpha) signaling pathway using the BG1 cell line - cell viability counter screen (AID 743081).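 Also: compound given together with 17beta-estradiol as the ER stimulus; nearly all actives have a fitted effect of over 45% in size.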 Also: potency is read from the fitted curve at half-maximal effect.
For test [7], the target named is Aromatase (Homo sapiens) (UniProt P11511). The test is described as follows: qHTS assay to identify aromatase inhibitors (AID 743083). Also: nearly all actives have a fitted effect of over 55% in size. Also: potency is read from the fitted curve at half-maximal effect.
Chain of Aromatase (Homo sapiens) (P11511 whole entry, looked up): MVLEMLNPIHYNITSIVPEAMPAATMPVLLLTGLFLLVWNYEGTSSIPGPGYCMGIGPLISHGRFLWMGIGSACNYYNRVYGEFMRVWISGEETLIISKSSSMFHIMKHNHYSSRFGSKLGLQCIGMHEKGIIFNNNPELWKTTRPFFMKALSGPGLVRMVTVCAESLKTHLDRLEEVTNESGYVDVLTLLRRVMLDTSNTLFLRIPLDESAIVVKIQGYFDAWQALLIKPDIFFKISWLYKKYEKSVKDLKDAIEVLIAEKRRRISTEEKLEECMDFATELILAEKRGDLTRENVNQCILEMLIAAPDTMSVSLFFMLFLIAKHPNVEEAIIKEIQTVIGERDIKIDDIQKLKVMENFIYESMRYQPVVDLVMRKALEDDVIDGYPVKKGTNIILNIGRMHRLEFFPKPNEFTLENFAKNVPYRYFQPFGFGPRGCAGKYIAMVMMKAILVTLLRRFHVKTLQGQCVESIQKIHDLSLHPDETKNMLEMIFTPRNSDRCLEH
The nature of test [8]: qHTS assay for identifying genotoxic compounds that show differential cytotoxicity against isogenic chicken DT40 cell lines with known DNA damage response pathways - wild type cell line (AID 743012). Also: nearly all actives have a fitted effect of over 60% in size. Also: potency is read from the fitted curve at half-maximal effect. The gist of the method: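 Quantitative HTS on parental DT40 cells: 40 h compound treatment at 37 C/5% CO2, with viability then determined by CellTiter-Glo luminescence. Values serve as the DNA repair-proficient reference for differential cytotoxicity.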

Test [9] in a line: qHTS assay for identifying genotoxic compounds that show differential cytotoxicity against isogenic chicken DT40 cell lines with known DNA damage response pathways - Rev3 mutant cell line (AID 743014). Also: nearly all actives have a fitted effect of over 55% in size. Also: potency is read from the fitted curve at half-maximal effect.
Test [10] in a line: qHTS assay for identifying genotoxic compounds that show differential cytotoxicity against isogenic chicken DT40 cell lines with known DNA damage response pathways - Rad54/Ku70 mutant cell line (AID 743015). Also: nearly all actives have a fitted effect of over 60% in size. Also: potency is read from the fitted curve at half-maximal effect.
Test [11] can be described thus: qHTS assay to identify small molecule antagonists of the thyroid receptor (TR) signaling pathway - cell viability counter screen (AID 743064). Also: nearly all actives have a fitted effect of over 50% in size. Also: potency is read from the fitted curve at half-maximal effect. In a few lines:
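Plate GH3.TRE-Luc cells; incubate 4 h at 37 °C; add compound, then T3 to 1 nM final; incubate 23.5 h; add CellTiter-Fluor; incubate 30 min at 37 °C, 5% CO2; read fluorescence.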

A short description of test [12]: qHTS assay to identify small molecule antagonists of the thyroid receptor (TR) signaling pathway (AID 743065). Also: nearly all actives have a fitted effect of over 55% in size. Also: potency is read from the fitted curve at half-maximal effect. In a few lines: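 GH3.TRE-Luc rat pituitary cells carrying two TR response elements driving luciferase were plated for 4 h, given compound plus 1 nM T3 (final), and incubated 23.5 h at 37 C. ONE-Glo luminescence measured reporter inhibition; CellTiter-Fluor fluorescence tracked cytotoxicity.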

The target of test [13] is Estrogen receptor (Homo sapiens) (UniProt P03372). The test is described as follows: qHTS assay to identify small molecule antagonists of the estrogen receptor alpha (ER-alpha) signaling pathway (AID 743069; active = well fitted curve in the direction sought with a large enough effect in the signal ratio in the repeat runs, not every such curve was filed as active; inconclusive = weak or mixed curves, or effect the other way; inactive = no such curve, though single readings can be large or run the other way; the % refers to the signal ratio; also: potency is read from the fitted curve at half-maximal effect). The gist of the method:
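HEK293 cells stably carrying an ER-alpha-UAS-bla beta-lactamase reporter were pre-cultured overnight in 2% charcoal-stripped FBS medium. Test compounds in DMSO were added together with 17beta-estradiol for 18 hr at 37C. Read-out was fluorescence after 2 hr with LiveBLAzer B/G FRET substrate at room temperature.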

A short description of test [14]: qHTS assay to identify small molecule antagonists of the estrogen receptor alpha (ER-alpha) signaling pathway using the BG1 cell line (AID 743080; calls by dose curve;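 also: BG1 cells stimulated with 17beta-estradiol alongside compound; nearly all actives have a fitted effect of over 25% in size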; also: potency is read from the fitted curve at half-maximal effect). The gist of the method:
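Endogenous full-length ER-alpha in BG1-Luc-4E2 cells drives a stably integrated 4×ERE luciferase gene; compounds were tested against 17beta-estradiol over 21.5 h, with luminescence and multiplexed viability fluorescence recorded.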

Test [15] can be described thus: qHTS assay to identify small molecule antagonists of the androgen receptor (AR) signaling pathway - cell viability counter screen (AID 743033; also: nearly all actives have a fitted effect of over 45% in size).
The target in test [16] is Androgen receptor (Homo sapiens) (UniProt P10275). The test is described as follows: qHTS assay to identify small molecule antagonists of the androgen receptor (AR) signaling pathway (AID 743035; active = well fitted inhibition curve with a large enough effect in the signal ratio in the repeat runs, not every such curve was filed as active; inconclusive = weak or mixed curves, or effect the other way; inactive = no such curve, though single readings can be large or run the other way; the % refers to the signal ratio; also: potency is read from the fitted curve at half-maximal effect). In a few lines: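 Cell line: GeneBLAzer AR-UAS-bla GripTite (HEK293). Stimulus: R1881 added after compound. Exposure: 16 h, 37C, 5% CO2. Readout: LiveBLAzer B/G FRET fluorescence after 2 h at room temperature.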
Chain of Androgen receptor (Homo sapiens) (P10275 whole entry, looked up): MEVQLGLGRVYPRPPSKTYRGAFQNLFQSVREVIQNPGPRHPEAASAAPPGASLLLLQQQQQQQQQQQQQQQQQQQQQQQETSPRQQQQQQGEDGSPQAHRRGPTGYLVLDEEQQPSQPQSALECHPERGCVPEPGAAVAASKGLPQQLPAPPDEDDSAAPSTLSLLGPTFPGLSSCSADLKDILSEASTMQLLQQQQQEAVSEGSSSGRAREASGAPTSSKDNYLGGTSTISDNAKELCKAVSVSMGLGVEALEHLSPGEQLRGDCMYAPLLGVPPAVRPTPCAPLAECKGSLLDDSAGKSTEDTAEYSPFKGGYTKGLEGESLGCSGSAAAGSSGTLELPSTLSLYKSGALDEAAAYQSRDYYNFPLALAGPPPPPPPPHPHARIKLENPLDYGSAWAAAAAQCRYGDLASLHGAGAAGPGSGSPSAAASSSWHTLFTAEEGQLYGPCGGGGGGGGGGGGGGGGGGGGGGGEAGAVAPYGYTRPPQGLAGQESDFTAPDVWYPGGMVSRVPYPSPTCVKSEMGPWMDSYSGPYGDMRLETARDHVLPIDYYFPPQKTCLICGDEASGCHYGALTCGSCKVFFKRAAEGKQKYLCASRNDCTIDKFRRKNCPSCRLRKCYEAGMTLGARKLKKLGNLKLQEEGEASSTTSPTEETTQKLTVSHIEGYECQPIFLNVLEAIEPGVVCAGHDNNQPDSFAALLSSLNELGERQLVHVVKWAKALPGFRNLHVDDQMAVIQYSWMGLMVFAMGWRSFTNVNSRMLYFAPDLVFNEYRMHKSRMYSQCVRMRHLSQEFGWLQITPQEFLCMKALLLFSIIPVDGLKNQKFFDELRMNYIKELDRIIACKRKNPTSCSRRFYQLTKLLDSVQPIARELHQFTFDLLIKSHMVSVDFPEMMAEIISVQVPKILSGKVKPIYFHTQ

The target is the same in test [17]. Put plainly: qHTS assay to identify small molecule agonists of the androgen receptor (AR) signaling pathway using the MDA cell line (AID 743040; also: nearly all actives have a fitted effect of over 20% in size). The gist of the method: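 MDA-kb2 breast carcinoma cells stably carrying an MMTV-driven luciferase reporter (AR- and GR-responsive) were seeded and held 5 h at 37C, 0% CO2, then exposed to compounds in DMSO for 16 h. Luminescence was read 30 min after ONE-Glo addition.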

For test [18] the target is unchanged. The test is described as follows: qHTS assay to identify small molecule antagonists of the androgen receptor (AR) signaling pathway using the MDA cell line (AID 743042; also: nearly all actives have a fitted effect of over 55% in size; also: potency is read from the fitted curve at half-maximal effect). The gist of the method:
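MDA-kb2 cells (human breast carcinoma, stably carrying an MMTV-luciferase reporter responsive to AR and GR) were plated at 3,000 cells/well and preincubated 5 hr at 37C, then given compound plus R1881 agonist for 16 h. ONE-Glo luminescence was read.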

Chain of Estrogen receptor (Homo sapiens) (P03372 whole entry, looked up): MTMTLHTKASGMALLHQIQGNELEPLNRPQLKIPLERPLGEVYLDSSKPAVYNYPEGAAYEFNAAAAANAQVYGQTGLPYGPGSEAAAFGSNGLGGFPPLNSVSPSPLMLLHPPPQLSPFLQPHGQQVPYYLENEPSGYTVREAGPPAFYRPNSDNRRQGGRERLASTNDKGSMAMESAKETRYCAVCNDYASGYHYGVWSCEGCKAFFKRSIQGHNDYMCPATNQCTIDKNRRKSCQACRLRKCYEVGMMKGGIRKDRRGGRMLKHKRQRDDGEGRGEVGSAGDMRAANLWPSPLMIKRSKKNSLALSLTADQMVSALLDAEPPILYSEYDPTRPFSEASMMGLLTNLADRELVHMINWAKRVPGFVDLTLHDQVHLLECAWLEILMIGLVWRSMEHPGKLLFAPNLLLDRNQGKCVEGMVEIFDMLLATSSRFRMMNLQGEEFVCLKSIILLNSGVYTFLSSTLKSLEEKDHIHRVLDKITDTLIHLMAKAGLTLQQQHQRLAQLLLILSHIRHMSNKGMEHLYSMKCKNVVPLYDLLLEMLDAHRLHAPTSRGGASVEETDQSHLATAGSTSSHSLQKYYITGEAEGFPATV

In the case of `CC(O)(c1ccc(Cl)cc1)c1ccc(Cl)cc1`, the Potency result in [1], in test [2], in test [3], in test [4], in [5] and in test [6] was “inactive” each time. Further, in test [7], the Potency was 61.1 µM (active).

On to `COc1cccc(-c2ccc(/C=C\CN3CCCCCC3)cc2Cl)c1`, for which the Potency is 3.05 µM (active) in test [8]; 0.483 µM (active) in test [9]; 2.16 µM (active) in [10]; 21.6 µM (active) in test [11]; 21.6 µM (active) in test [12]; 60.9 µM (active) in [7]. The Potency entry in test [13], in test [3], in [4] and in [6] was “inactive” each time.

As for `CCCCCCCC/C=C\CCCCCCCC(=O)N(CCO)CCO`, the Potency in test [8] is 15.3 µM (active); in [9], 17.2 µM (active); in [10], 13.6 µM (active); in test [1], 43.1 µM (active); in [11], 54.3 µM (active); in test [12], 68.3 µM (active). The results for the Potency in [13] and in test [14] were 21.8 µM [inconclusive] (active) and 54.3 µM (active), respectively. In addition, the Potency result in [2], in [3], in test [4] and in test [7] was “inactive” each time.

`S=C1NC=NC2N=CNC12` (stereo not given): the Potency in test [8] was 54.5 µM (active); in [9] it was 48.6 µM (active); in test [3], 11 µM (active). The Potency entry in [1], in test [11], in [2], in test [6] and in test [7] was “inactive” in each case.

Consider `Nc1ccc(N)c([N+](=O)[O-])c1`, for which the Potency in test [11] is 32.5 µM (active). Besides, the Potency entry in test [12], in test [2] and in test [7] was “inactive” in each case.

As for `Cc1cccc(C)c1NC(=O)C1CCCCN1C` (stereo not given), the Potency result in test [8], in [9], in [10], in [1], in [11] and in test [12] was “inactive” throughout. The Potency entry in test [2], in test [13], in [3], in test [4], in test [5] and in test [14] was “inactive” in each case. Moreover, the Potency result in test [7] was “inactive”.

On to `CCCCCCCCOC(=O)c1cc(O)c(O)c(O)c1`, for which the Potency is 1.37 µM (active) in test [9]; 0.611 µM (active) in test [10]; 48.6 µM (active) in test [1]; 1.93 µM (active) in test [12]; 61.6 µM [cytotoxic] (active) in test [13]; 34.4 µM (active) in [7].

For the compound `OCCCNc1ccccc1`, the Potency entry in test [10], in test [15], in test [1], in test [11], in [12] and in test [2] was “inactive” each time. In addition, the Potency entry in [13], in test [3], in [4], in [5], in test [14] and in [7] was “inactive” in each case.

For `CS(=O)(=O)c1ccc([C@@H](CC2CCCC2)C(=O)Nc2cnccn2)cc1Cl`, the Potency result in test [2] and in [7] was “inactive” throughout.

On to `COc1ccc2ccccc2c1`, for which the Potency entry in test [12], in test [2] and in test [7] was “inactive” in each case.

For the compound `CN1CCN(c2ccccc2/C=C2\SCCN(c3ccc(Cl)c(Cl)c3)C2=O)CC1`, the Potency is 2.73 µM (active) in test [9]; 5.45 µM (active) in test [10]; 8.63 µM (active) in [11]; 8.63 µM (active) in test [12]; 43.6 µM (active) in test [3]. The Potency result in [4] and in test [7] was “inactive” in each case.

Take `N=C(N)c1ccc(/C=C/c2ccc(C(=N)N)cc2O)cc1`: the Potency result in test [15], in [1], in [12], in test [2], in test [13] and in test [3] was “inactive” each time. For the same compound, the Potency result in [4], in test [5], in test [14], in test [6] and in test [7] was “inactive” throughout.

Take `COc1cc2c(cc1O)CCN[C@]21CS[C@@H]2c3c(OC(C)=O)c(C)c4c(c3[C@H](COC1=O)N1[C@@H]2[C@H]2c3c(cc(C)c(OC)c3O)C[C@@H]([C@@H]1O)N2C)OCO4`: the Potency in [8] was 0.9 nM (active) and 2.4 nM (active); in test [9], 0.0486 µM (active); in test [10], 0.0001 µM (active); in [11] it was 2.4 nM (active) and 4.3 nM (active); in test [12], 1.9 nM (active) and 2.7 nM (active); in test [13], 33.8 nM [inconclusive] (active) and 49 nM [inconclusive] (active). The Potency was 26.6 nM (active) and 43.3 nM (active) in test [14]; 26.6 µM (active) and 13.7 µM (active) in test [6]; 29.8 nM (active) and 48.6 nM (active) in [7]. Further, the Potency entry in test [1] and in [4] was “inactive” in each case.

In the case of `CO[C@H]1C[C@@H]2CC[C@@H](C)[C@@](O)(O2)C(=O)C(=O)N2CCCC[C@H]2C(=O)O[C@H]([C@H](C)C[C@@H]2CC[C@@H](O)[C@H](OC)C2)CC(=O)[C@H](C)C=C(C)[C@@H](O)[C@@H](OC)C(=O)[C@H](C)C[C@H](C)/C=C/C=CC=C1C`, the Potency was 2.7 nM (active) and 2.4 nM (active) in test [9]; 3.3 nM (active) and 5.3 nM (active) in test [10]; 10.7 µM (active) and 26.8 µM (active) in [16]; 29.8 µM (active) in test [1]; 21.1 µM (active) and 23.7 µM (active) in [18]; 15 µM (active) and 9.44 µM (active) in [11]. The Potency was 15 µM (active) in test [12]; 23.9 µM (active) in [3]; 3.8 nM (active) and 7.5 nM (active) in test [14]; 23.7 µM (active) and 3.76 µM (active) in test [6]; 2.11 µM (active) in [7]. Further, the Potency result in test [17] and in [4] was “inactive” each time.

Take `CN1C(C(=O)Nc2ccccn2)C(=O)c2sc(Cl)cc2S1(=O)=O` (stereo not given): the Potency result in test [10], in test [1], in test [12], in test [2], in test [13] and in test [3] was “inactive” each time. The Potency entry in test [4], in test [5], in test [14] and in test [7] was “inactive” in each case.

For the compound `COc1ccc(/C=C/C(=O)Nc2ccccc2C(=O)O)cc1OC`, the Potency entry in test [8], in [17], in test [1], in [18], in [11] and in test [2] was “inactive” throughout. Further, the Potency entry in [13], in [3], in test [4], in test [5], in [6] and in test [7] was “inactive” in each case. In addition, the Potency in test [12] was 4.73 µM (active); in test [14] it was 8.41 µM (active).

With `NC(=O)c1cc[n+](CC2=C(C(=O)O)N3C(=O)[C@@H](NC(=O)C(c4ccccc4)S(=O)(=O)[O-])[C@H]3SC2)cc1` (stereo not given in full), the Potency result in test [8], in test [9], in [17], in [1], in test [18] and in test [11] was “inactive” throughout. The Potency result in [2], in test [3], in test [6] and in test [7] was “inactive” throughout.

On to `C=C(Nc1ccc(OCC)cc1)Nc1ccc(OCC)cc1`, for which the Potency is 29.8 µM (active) and 23.7 µM (active) in test [8]; 23.7 µM (active) in test [10]. The Potency result in test [15], in test [1], in test [11], in test [12], in test [2] and in test [13] was “inactive” each time. For the same compound, the Potency result in test [3], in [4], in test [5], in [14], in test [6] and in [7] was “inactive” throughout.

With `CN1CCN(CCCN2c3ccccc3Sc3ccc(C(F)(F)F)cc32)CC1`, the Potency in [8] was 5.31 µM (active); in [9], 2.11 µM (active); in [10], 5.31 µM (active); in [11], 10.6 µM (active); in [12] it was 9.44 µM (active); in test [7], 26.6 µM (active). Besides, the Potency result in [2] and in [6] was “inactive” each time.

The record behind these values is PubChem BioAssay (Tox21).
